Measurements published in the supplement of paper PMC3545927.
Some of the results follow. No count for the full screen is at hand.

Biological target: furin, P09958
Assay: furin cleavage Z-score vs untreated control; higher = more cleavage, active = 3.5 or more, inactive = 1 or less, 8 variable residues between constant flanks
Procedure: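 Multiplexed peptide-cDNA fusion cleavage assay. 8-mer variable peptides flanked by constant Cys-Ala (N-term) and Ala-Gly-Asn-Ala-Ser-Ala-Ser-Ala (C-term) and conjugated to a cDNA oligonucleotide were bead-immobilised via the N-terminus. They were treated with purified furin at a 1:10 enzyme:substrate ratio in 50 mM HEPES pH 7.5, 1 mM CaCl2, 100 mM NaCl for 7.5, 15 or 30 min. Released cDNA was counted by next-generation sequencing, and log counts versus no-furin controls were lowess-adjusted and converted to robust Z-scores.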

furin, P09958, sequence (P09958 whole entry): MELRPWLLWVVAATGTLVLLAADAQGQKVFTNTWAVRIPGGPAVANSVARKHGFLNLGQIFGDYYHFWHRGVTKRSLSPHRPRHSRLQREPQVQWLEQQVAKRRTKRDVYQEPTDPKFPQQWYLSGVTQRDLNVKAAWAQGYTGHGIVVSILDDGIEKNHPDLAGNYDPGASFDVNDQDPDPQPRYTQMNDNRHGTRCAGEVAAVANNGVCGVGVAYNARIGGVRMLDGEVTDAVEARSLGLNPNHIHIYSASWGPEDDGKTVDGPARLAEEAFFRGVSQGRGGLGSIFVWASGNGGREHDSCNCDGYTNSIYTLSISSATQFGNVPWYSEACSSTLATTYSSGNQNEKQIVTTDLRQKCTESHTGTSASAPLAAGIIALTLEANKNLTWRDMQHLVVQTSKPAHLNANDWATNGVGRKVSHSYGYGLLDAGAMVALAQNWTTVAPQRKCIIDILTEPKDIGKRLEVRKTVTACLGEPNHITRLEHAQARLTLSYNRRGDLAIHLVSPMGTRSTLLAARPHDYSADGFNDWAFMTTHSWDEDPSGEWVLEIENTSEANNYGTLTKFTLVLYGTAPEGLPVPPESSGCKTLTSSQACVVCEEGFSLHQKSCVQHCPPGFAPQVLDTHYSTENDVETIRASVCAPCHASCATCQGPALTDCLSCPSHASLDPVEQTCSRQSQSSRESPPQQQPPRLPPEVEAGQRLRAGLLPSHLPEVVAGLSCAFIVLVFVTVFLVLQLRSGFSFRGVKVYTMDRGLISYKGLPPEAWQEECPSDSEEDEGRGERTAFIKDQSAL

Sequence | furin cleavage Z-score (7.5 min) | furin cleavage Z-score (15 min) | furin cleavage Z-score (30 min)
CATRCFDSTVAGNASASA [HC1481] | 1.01 | 0.491 (inactive) | 0.363 (inactive)
CAILQASLLKAGNASASA [HC611] | -0.334 (inactive) | -0.703 (inactive) | -0.0413 (inactive)
CASTPCSACLAGNASASA [HC2560] | 0.847 (inactive) | -0.78 (inactive) | 0.791 (inactive)
CAILEVVTSTAGNASASA [HC2264] | -1.51 (inactive) | -0.366 (inactive) | 0.122 (inactive)
CAMTECSQHLAGNASASA [HC1698] | 0.478 (inactive) | 0.668 (inactive) | 0.28 (inactive)
CAVTCCSMSYAGNASASA [HC2018] | 0.12 (inactive) | -1.47 (inactive) | -1.48 (inactive)
CANAEDVVCCAGNASASA [HC1367] | -0.652 (inactive) | -1.38 (inactive) | -0.581 (inactive)
CAIDRRIARFAGNASASA [FS-539] | 1.87 | 1.35 | 3.96 (active)
CAPGSRKRRTAGNASASA [FS-1147] | 11.2 (active) | 13.8 (active) | 9.92 (active)
CAIDTLTCGFAGNASASA [HC222] | 0.261 (inactive) | -0.013 (inactive) | 0.099 (inactive)
CANCSIYPGHAGNASASA [HC313] | 0.763 (inactive) | -0.054 (inactive) | 0.871 (inactive)
CAVVNRKARFAGNASASA [FS-208] | 6.98 (active) | 8.16 (active) | 8.51 (active)
CAISERQARFAGNASASA [FS-171] | 0.813 (inactive) | -0.669 (inactive) | 1.86
CANCSRKRRTAGNASASA [FS-551] | 9.83 (active) | 9.81 (active) | 7.5 (active)
CANCSREARGAGNASASA [FS-832] | -1.13 (inactive) | -0.942 (inactive) | -0.54 (inactive)
CASTPCSMHLAGNASASA [HC2526] | 0.123 (inactive) | 0.577 (inactive) | 0.242 (inactive)

Sequence | furin cleavage Z-score (7.5 min) | furin cleavage Z-score (15 min) | furin cleavage Z-score (30 min)
CAVHGCPLPPAGNASASA [HC1316] | -0.297 (inactive) | 0.367 (inactive) | 0.0305 (inactive)
CAEEECSQHLAGNASASA [HC1672] | 0.0201 (inactive) | 1.31 | 0.995 (inactive)
CAGDRVYIHPAGNASASA [EK2] | -0.225 (inactive) | -0.247 (inactive) | -0.383 (inactive)
CAMEHCSQHLAGNASASA [HC1715] | -0.776 (inactive) | -0.0908 (inactive) | 0.617 (inactive)
CAHPDATYSRAGNASASA [HC455] | -0.242 (inactive) | -1.51 (inactive) | -2.12 (inactive)
CATRSRRGRFAGNASASA [FS-204] | 2.71 | 5.35 (active) | 4.64 (active)
CAPMSRGDRFAGNASASA [FS-701] | -0.701 (inactive) | -0.0648 (inactive) | 0.556 (inactive)
CAQWIRVKRTAGNASASA [FS-372] | 10 (active) | 8.77 (active) | 8.64 (active)
CASWNRVARTAGNASASA [FS-199] | 4.98 (active) | 4.02 (active) | 5.03 (active)
CAMPRRRGRFAGNASASA [FS-1037] | -0.497 (inactive) | 1.44 | 2.55
CASWTGALVTAGNASASA [HC1373] | 1.05 | 1.42 | 0.57 (inactive)
CAPWITPRCLAGNASASA [HC461] | 1.9 | 1.18 | 0.0858 (inactive)
CALWSRYGRFAGNASASA [FS-1034] | 0.532 (inactive) | 1.92 | -0.157 (inactive)
CAPGSRKARFAGNASASA [FS-280] | 7.61 (active) | 8.81 (active) | 9.66 (active)
CAHHNLVYSTAGNASASA [HC1387] | 0.206 (inactive) | 0.355 (inactive) | 0.257 (inactive)
CAQRSRQKKTAGNASASA [FS-1392] | -1.4 (inactive) | -0.885 (inactive) | 0.286 (inactive)
